Records with an inconclusive call do not appear. The source made the active and inactive calls. Unless noted, calls come from the whole dose curve; as a rule, active = well fitted curve in the direction sought with a large enough effect; inconclusive = small, poorly fitted or top-dose-only effect, or another doubt; inactive = no such curve, though single readings can be large; an effect the other way counts as inactive or inconclusive.
Columns and labels:
[1] = HepG2 viability counterscreen (readout 2: ATP content) against the NCATS DSHEA and TCM libraries (AID 1794840); settings: ATP content luminescence; series mostly up to 27.3 µM;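 note: HepG2 cells exposed to substances for about 24 h; 0% is about no effect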
How it was run: (§1)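 Cytotoxicity was assessed in HepG2 cells plated at 1,000 cells/well and exposed for about 24 hours to a concentration series. Protease activity and ATP content were measured sequentially in each well.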

[2] = target: Cytochrome P450 2D6 (Homo sapiens) (UniProt P10635); test: qHTS for inhibitors of CYP2D6 against the NCATS DSHEA and TCM libraries (AID 1919972); settings: CYP2D6 enzymatic inhibition, luminescence qHTS; series mostly up to 34.1 µM; note: % is set by controls: 0 for no effect and ±100 for the full control effect
How it was run: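 qHTS, concentration–response format with most substances from 19.5 nM. CYP2D6 + pro-luciferin substrate, 15 min with compound, then 1x NADPH regen, 30–45 min RT dark. Glo detection 30 min, luminescence. Quinidine control.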

[3] = target: Cytochrome P450 2C9 (Homo sapiens) (UniProt P11712); test: qHTS for inhibitors of CYP2C9 against the NCATS DSHEA and TCM libraries (AID 1919973); settings: recombinant CYP2C9 enzyme activity, luminescence; series mostly up to 34.1 µM; note: potency is the fitted concentration of half-maximal effect
How it was run: (§2)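 Substances were tested against enzyme with a pro-luciferin substrate; minus-enzyme wells served as background. After NADPH-initiated oxidation (30-45 min, RT), light was generated with P450-Glo reagent.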

[4] = target: Cytochrome P450 2C19 (Homo sapiens) (UniProt P33261); test: qHTS for inhibitors of CYP2C19 against the NCATS DSHEA and TCM libraries (AID 1919974); settings: CYP2C19 enzyme inhibition, luminescence qHTS; series mostly up to 34.1 µM;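 note: luminescence from luciferin released by CYP2C19 oxidation of a pro-luciferin substrate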; note: potency is the fitted concentration of half-maximal effect
How it was run: as §2

[5] = KB-3-1 P-gp reporter qHTS against the NCATS DSHEA and TCM libraries (AID 1919975); settings: KB-3-1 parental cells, CellTiter-Glo luminescence viability, 72 h; series mostly up to 26.1 µM; note: 0% is about no effect
How it was run: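 72 h exposure of KB-3-1 cells (DMEM, 10% FBS) to DSHEA/TCM samples, concentration-response; cell viability measured as CellTiter-Glo luminescence after 30 min at room temperature.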

[6] = qHTS Counterscreen for compound interference against the NCATS DSHEA and TCM libraries (AID 1919978); settings: firefly luciferase detection reagent interference, luminescence; note: % of control where 0% means no effect
How it was run: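 Read-out is luminescence after 30 min at RT with luciferin detection reagent. Before that, compounds (19.5 nM to 39.8 uM final) sat 15 min at RT with 1 uM D-luciferin or 100 mM potassium phosphate buffer. PTC124 served as intraplate control.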

[7] = Dual reporter qHTS for agonist of Pregnane X Receptor (hPXR) against the NCATS DSHEA and TCM libraries: Fluorescence readout (AID 1920058); settings: PXR dual reporter cells; series mostly up to 40 µM; note: 0% is about no effect
How it was run: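 Fluorescence read-out for cell viability: CellTiter-Fluor, 1 h at 37 °C, Ex/Em 405/540 nm. This followed ~24 h treatment of hPXR-Luc HepG2 cells with substances in agonist mode.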

[8] = target: Nuclear receptor subfamily 1 group I member 2 (Homo sapiens) (UniProt O75469); test: Dual reporter qHTS for agonist of Pregnane X Receptor (hPXR) against the NCATS DSHEA and TCM libraries: Luminescence readout (AID 1920059); settings: hPXR dual reporter cells, luciferase luminescence agonist; series mostly up to 40 µM; note: potency is the fitted concentration of half-maximal effect
How it was run: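 hPXR-Luc HepG2 cells, 2000/well in 5% charcoal-stripped FBS medium, attached 5 h, then exposed 24 h at 37C to compounds. Viability by CellTiter-Fluor, then luciferase luminescence with ONE-Glo.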

[9] = target: Nuclear receptor subfamily 1 group I member 2 (Homo sapiens) (UniProt O75469); test: Dual reporter qHTS for antagonist of Pregnane X Receptor (hPXR) against the NCATS DSHEA and TCM libraries: Luminescence Readout (AID 1920060); settings: hPXR dual reporter cells, luciferase luminescence, antagonist mode; series mostly up to 40 µM;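 note: HepG2 cells carrying hPXR luciferase reporter stimulated with rifampicin at 2 µM; 0% is about no effect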
How it was run: (§3)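 In antagonist mode, 2 uM rifampicin was added to hPXR-Luc HepG2 cells alongside test substances, incubated 24 h at 37 C; luminescence gave reporter activity, and CellTiter-Fluor fluorescence (405/540 nm) gave viability.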

[10] = Dual reporter qHTS for antagonist of Pregnane X Receptor (hPXR) against the NCATS DSHEA and TCM libraries: Fluorescence Readout (AID 1920061); settings: PXR dual reporter cells, antagonist mode; series mostly up to 40 µM; note: 0% is about no effect
How it was run: as §3

[11] = NFAT Signaling Pathway (AID 444; active = well fitted curve in either direction with a large enough effect, not every such curve was filed as active;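 note: carbachol stimulus at about its EC50 of 1 µM final; % is set by controls: 0 for no effect and ±100 for the full control effect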); settings: Jurkat NFAT-bla M1, carbachol, beta-lactamase ratio, 5 h; at 7.69 µM (top of the series) unless noted
How it was run: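 Jurkat cells with NFAT-driven β-lactamase reporter and co-expressed M1 receptor, stimulated with carbachol (final 1 uM, ~EC50), compound titration, 5 h at 37 °C. CCF4 loaded 1 h at RT; 460/530 nm ratio gave %activity and AC50.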

[12] = target: Glucocorticoid receptor (Homo sapiens) (UniProt P04150); test: GR-GFP Redistribution (AID 450;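 active = compounds whose dose series gives a full or clear partial fitted curve of increased nuclear translocation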; note: potency is the fitted concentration of half-maximal effect); settings: U2OS GR-GFP nuclear translocation, laser cytometry, 2 h
[13] = target: Mitogen-activated protein kinase 10 (Mus musculus) (UniProt Q61831); test: JNK3 AlphaScreen Assay (AID 530; active = well fitted curve in either direction with a large enough effect, not every such curve was filed as active;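 note: kinase came from lysate of stimulated human HepG2 cells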; note: potency is the fitted concentration of half-maximal effect;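 for activity change, negative = inhibition: signal reports phosphorylation of biotinylated GST-cJun 1-79 at Ser73 with 10 µM ATP; % is set by controls: 0 for no effect and ±100 for the full control effect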); settings: JNK3 lysate, c-Jun phosphorylation; series mostly up to 57.1 µM
How it was run: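 HepG2 lysate (IL-1b/TNFa pre-activated) + biotin-GST-cJun 1-79 + anti-pSer73 cJun; cpd titration, 15 min RT; ATP 10 uM start; Tris pH 7.6, MgCl2, DTT, vanadate; beads in EDTA buffer; AlphaScreen.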

[14] = target: Ubiquitin carboxyl-terminal hydrolase 1 (Homo sapiens) (UniProt O94782); test: Inhibitors of USP1/UAF1: Pilot qHTS (AID 504865); settings: purified USP1/UAF1, Ub-rhodamine cleavage fluorescence; series mostly up to 54.9 µM;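 note: rhodamine fluorescence freed from ubiquitin-rhodamine substrate followed over time; top concentration of the series differs between compounds; % is set by controls: 0 for no effect and ±100 for the full control effect; nearly all actives have a fitted effect of over 35% in size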
How it was run: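 Kinetic fluorescence assay: 1nM USP1/UAF1, 15 min compound preincubation, then 150nM Ub-Rho; 480/540 nm.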

[15] = HepG2 viability counterscreen (readout 1: protease activity) against the NCATS DSHEA and TCM libraries (AID 1794841); settings: qHTS concentration series; series mostly up to 27.3 µM;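 note: cells exposed to compounds for about 24 h before the protease read; 0% is about no effect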
How it was run: as §1

[16] = target: Cytochrome P450 3A4 (Homo sapiens) (UniProt P08684); test: qHTS for inhibitors of CYP3A4 against the NCATS DSHEA and TCM libraries (AID 1919971); settings: recombinant CYP3A4 enzyme activity, luminescence qHTS; series mostly up to 34.1 µM;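 note: % is set by controls: 0 for no effect and ±100 for the full control effect; inhibition lowers luminescence from luciferin made by CYP3A4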
How it was run: as §2

[17] = Viability counterscreen for antagonist of constitutive androstane receptor (CAR) against the NCATS DSHEA and TCM libraries (AID 1794837); settings: CAR reporter cell line viability counterscreen, qHTS; series mostly up to 40 µM;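 note: compound exposure lasted 24 h before viability reading; 0% is about no effect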
How it was run: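 Fluorescence from CellTiter-Fluor reports live-cell protease activity in HepG2-CYP2B6-hCAR cells treated for 24 h with substances alongside 48 uM CITCO.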

[18] = Viability counterscreen for agonist of constitutive androstane receptor (CAR) against the NCATS DSHEA and TCM libraries (AID 1794838); settings: HepG2 cell viability counterscreen, CAR agonist assay, co-treated with 0.75 µM CAR antagonist; series mostly up to 40 µM; note: 0% is about no effect
How it was run: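 In agonist mode, PK11195 is added at 0.75 uM final to HepG2-CYP2B6-hCAR cells dosed with test substances. Cultures incubate 24 h at 37C before a protease-based fluorogenic viability readout.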

[19] = target: Nuclear receptor subfamily 1 group I member 3 (Homo sapiens) (UniProt Q14994); test: Primary qHTS for agonist of constitutive androstane receptor (CAR) against the NCATS DSHEA and TCM libraries (AID 1794839); settings: CAR agonist reporter cells, qHTS luminescence, CAR antagonist co-added at 0.75 µM; series mostly up to 40 µM; note: potency is the fitted concentration of half-maximal effect
How it was run: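 Cells stably carrying hCAR and a CYP2B6 reporter (HepG2 background) are seeded and allowed 5 h to adhere. Substances at multiple concentrations are added alongside 0.75 µM PK11195, and luciferase signal is measured after 24 h.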

[20] = target: Cytochrome P450 1A2 (Homo sapiens) (UniProt P05177); test: qHTS for inhibitors of CYPIA2 against the NCATS DSHEA and TCM libraries (AID 1919976); settings: recombinant CYP1A2 enzyme activity, luminescence; series mostly up to 37 µM; note: % is set by controls: 0 for no effect and ±100 for the full control effect
How it was run: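 Luminescence read-out: pro-luciferin converted to D-luciferin by CYP1A2, detected with P450-Glo reagent after 30 min RT. Enzyme plus substrate got compounds for 15 min RT; NADPH regeneration solution (final 1x) started a 30-45 min reaction, light-protected.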

Sequence of Glucocorticoid receptor (Homo sapiens) (P04150 whole entry, looked up): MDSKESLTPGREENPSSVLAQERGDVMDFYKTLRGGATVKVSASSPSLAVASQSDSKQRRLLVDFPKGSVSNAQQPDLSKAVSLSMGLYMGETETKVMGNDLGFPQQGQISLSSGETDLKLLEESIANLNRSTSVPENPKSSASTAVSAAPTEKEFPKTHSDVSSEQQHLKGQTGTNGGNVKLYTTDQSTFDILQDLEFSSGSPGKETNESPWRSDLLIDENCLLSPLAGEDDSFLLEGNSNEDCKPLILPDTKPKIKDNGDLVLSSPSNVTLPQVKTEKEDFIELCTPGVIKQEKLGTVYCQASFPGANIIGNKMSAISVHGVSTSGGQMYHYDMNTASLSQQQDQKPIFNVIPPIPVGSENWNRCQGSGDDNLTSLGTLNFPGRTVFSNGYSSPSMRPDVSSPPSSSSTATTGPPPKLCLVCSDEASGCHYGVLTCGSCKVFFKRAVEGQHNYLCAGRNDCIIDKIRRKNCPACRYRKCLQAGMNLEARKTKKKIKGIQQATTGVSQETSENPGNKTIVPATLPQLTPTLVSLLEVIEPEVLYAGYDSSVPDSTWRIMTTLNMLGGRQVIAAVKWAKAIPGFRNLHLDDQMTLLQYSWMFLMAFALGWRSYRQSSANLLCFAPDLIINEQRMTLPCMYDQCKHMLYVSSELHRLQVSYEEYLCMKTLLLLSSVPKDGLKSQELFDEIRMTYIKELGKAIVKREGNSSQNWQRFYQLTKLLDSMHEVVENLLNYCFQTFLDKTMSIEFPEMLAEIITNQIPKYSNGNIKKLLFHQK
Sequence of Cytochrome P450 2C9 (Homo sapiens) (P11712 whole entry, looked up): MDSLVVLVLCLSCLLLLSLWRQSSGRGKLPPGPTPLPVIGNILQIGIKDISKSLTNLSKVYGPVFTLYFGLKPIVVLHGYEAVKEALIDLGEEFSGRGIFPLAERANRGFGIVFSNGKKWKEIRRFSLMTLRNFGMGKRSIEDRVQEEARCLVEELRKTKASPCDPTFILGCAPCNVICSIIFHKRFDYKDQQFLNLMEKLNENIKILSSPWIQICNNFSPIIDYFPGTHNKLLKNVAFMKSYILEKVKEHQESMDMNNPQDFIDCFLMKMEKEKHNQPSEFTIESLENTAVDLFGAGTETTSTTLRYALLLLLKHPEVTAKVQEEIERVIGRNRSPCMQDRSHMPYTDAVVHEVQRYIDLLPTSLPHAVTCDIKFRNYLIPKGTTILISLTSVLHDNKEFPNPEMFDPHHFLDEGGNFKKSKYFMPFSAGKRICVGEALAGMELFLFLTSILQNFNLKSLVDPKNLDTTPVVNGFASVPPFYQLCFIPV
Sequence of Ubiquitin carboxyl-terminal hydrolase 1 (Homo sapiens) (O94782 whole entry, looked up): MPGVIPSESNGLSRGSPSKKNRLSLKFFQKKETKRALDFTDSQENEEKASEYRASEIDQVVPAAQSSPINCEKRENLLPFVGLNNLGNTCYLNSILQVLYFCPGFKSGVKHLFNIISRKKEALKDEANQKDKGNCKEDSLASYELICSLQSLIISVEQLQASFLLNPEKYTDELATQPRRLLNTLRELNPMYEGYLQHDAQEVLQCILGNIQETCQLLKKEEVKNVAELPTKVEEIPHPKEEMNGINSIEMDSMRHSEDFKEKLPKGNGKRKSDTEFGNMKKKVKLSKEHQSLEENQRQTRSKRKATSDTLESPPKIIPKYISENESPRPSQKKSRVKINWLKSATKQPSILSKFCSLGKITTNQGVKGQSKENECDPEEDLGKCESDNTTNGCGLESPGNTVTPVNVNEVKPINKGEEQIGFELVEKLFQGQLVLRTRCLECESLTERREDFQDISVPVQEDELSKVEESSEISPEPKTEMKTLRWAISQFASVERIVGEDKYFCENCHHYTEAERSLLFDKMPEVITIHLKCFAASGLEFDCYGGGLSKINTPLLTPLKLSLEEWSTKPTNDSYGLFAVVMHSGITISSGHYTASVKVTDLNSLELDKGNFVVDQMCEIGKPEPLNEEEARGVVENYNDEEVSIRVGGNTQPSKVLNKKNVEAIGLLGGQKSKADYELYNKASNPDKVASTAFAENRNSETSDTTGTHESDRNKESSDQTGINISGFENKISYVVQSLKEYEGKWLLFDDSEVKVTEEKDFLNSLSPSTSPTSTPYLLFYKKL
Sequence of Cytochrome P450 2D6 (Homo sapiens) (P10635 whole entry, looked up): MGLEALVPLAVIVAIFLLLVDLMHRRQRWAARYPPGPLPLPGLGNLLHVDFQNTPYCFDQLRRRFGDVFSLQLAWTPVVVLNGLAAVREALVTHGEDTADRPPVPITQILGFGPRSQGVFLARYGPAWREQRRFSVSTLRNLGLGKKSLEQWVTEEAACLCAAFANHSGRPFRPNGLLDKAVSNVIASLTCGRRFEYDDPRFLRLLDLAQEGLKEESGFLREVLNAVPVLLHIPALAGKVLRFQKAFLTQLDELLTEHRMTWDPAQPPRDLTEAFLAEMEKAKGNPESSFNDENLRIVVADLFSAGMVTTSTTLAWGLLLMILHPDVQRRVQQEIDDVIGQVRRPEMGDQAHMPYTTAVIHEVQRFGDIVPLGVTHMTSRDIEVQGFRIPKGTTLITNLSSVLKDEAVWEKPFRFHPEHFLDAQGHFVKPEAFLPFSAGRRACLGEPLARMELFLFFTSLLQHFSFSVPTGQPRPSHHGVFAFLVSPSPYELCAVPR
Sequence of Nuclear receptor subfamily 1 group I member 2 (Homo sapiens) (O75469 whole entry, looked up): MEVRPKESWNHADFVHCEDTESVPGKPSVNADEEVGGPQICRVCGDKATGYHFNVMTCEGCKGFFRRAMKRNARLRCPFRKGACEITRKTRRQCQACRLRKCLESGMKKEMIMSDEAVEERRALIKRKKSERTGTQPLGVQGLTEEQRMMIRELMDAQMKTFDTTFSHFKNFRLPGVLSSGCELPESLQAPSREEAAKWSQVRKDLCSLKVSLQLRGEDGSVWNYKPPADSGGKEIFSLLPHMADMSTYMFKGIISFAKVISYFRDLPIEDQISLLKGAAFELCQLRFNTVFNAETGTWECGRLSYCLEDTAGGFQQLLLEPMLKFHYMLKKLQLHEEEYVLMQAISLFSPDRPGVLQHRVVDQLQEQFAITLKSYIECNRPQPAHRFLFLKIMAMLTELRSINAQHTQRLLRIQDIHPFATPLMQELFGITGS
Sequence of Cytochrome P450 2C19 (Homo sapiens) (P33261 whole entry, looked up): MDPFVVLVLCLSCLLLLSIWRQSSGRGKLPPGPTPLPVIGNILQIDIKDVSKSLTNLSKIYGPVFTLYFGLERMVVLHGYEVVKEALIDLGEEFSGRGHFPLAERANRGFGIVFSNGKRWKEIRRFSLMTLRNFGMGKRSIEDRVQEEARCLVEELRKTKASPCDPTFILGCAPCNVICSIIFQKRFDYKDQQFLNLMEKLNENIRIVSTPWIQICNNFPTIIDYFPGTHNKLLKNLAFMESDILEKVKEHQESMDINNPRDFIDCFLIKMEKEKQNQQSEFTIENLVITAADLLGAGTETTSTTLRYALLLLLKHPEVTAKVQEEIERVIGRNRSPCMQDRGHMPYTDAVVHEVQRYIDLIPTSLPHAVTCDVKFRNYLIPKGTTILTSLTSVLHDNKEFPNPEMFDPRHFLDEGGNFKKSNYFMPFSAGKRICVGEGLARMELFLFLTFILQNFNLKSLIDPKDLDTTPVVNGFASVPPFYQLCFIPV
Sequence of Cytochrome P450 3A4 (Homo sapiens) (P08684 whole entry, looked up): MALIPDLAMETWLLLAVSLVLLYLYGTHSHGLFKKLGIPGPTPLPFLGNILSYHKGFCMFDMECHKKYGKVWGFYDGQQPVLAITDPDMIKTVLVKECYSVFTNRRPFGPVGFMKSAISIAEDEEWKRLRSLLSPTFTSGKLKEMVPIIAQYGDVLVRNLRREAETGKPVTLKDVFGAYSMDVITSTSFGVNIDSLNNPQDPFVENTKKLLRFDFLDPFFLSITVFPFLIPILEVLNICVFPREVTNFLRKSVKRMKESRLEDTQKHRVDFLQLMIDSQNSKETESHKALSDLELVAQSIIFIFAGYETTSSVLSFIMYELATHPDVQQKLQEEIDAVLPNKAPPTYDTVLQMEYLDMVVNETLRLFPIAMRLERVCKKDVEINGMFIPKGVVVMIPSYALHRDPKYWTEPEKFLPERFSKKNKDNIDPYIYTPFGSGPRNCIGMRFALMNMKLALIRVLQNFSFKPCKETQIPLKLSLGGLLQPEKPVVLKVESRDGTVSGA
Sequence of Nuclear receptor subfamily 1 group I member 3 (Homo sapiens) (Q14994 whole entry, looked up): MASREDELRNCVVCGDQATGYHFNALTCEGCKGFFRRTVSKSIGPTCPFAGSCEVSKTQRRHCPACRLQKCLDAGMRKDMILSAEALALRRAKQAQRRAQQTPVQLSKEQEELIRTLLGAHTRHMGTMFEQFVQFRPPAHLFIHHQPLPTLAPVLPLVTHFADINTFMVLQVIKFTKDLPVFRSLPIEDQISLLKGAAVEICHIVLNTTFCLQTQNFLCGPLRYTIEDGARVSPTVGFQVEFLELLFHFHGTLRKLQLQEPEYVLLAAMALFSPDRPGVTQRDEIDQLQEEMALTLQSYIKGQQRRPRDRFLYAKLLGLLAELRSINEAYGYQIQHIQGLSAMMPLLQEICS
Sequence of Cytochrome P450 1A2 (Homo sapiens) (P05177 whole entry, looked up): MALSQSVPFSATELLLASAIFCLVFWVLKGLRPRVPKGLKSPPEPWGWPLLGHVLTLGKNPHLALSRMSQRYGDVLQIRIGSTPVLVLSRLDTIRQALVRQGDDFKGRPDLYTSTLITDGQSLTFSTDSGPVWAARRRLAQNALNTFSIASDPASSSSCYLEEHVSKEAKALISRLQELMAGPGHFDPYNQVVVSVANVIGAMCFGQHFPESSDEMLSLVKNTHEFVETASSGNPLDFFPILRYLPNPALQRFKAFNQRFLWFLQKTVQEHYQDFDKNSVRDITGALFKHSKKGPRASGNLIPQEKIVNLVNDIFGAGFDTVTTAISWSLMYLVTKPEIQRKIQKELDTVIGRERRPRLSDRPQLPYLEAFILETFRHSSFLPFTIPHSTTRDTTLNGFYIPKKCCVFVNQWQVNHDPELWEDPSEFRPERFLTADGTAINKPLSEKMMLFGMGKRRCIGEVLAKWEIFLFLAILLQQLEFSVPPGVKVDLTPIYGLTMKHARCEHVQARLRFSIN

CCCCCCCC/C=C/CCCCCCCC(=O)O
active: Potency [3] 14.1 µM | Potency [4] 3.55 µM
inactive: outcome [1] | Potency [2] | outcome [5] | max response [6] -3.39% | outcome [7] | Potency [8] | outcome [9] | outcome [10]

COc1ccccc1CNc1nc(-c2ccc(C(=O)N(C)C)cc2)nc2ccccc12
inactive: activity change, negative = inhibition [11] -1.92% | Potency [12] > 46 µM | Potency [13] | Potency [14]

CCCCCCCCCCCC(=O)O
inactive: Potency [13] | outcome [1] | outcome [15] | Potency [16] | Potency [2] | outcome [5] | max response [6] 3.72% | outcome [7] | Potency [8] | outcome [9] | outcome [10]

C=C(C)[C@H]1CC=C(CO)CC1
inactive: outcome [17] | outcome [18] | outcome [1] | outcome [15] | Potency [2] | outcome [5] | max response [6] 2.16% | outcome [7] | Potency [8] | outcome [9] | outcome [10]
active: Potency [4] 12.6 µM

COc1ccccc1/C=C/C=O
inactive: outcome [1] | outcome [15] | Potency [16] | Potency [2] | Potency [3] | outcome [5] | max response [6] -3.3% | outcome [7] | Potency [8] | outcome [9] | outcome [10]

COc1ccc2[nH]cc(CCNc3ncncc3-c3ccccc3C(F)(F)F)c2c1
inactive: activity change, negative = inhibition [11] -3.73% | Potency [12] > 46 µM | Potency [13] | Potency [14]

O=c1cnc2cnc(N3CCOCC3)nc2n1Cc1cccs1
inactive: activity change, negative = inhibition [11] -0.57% | Potency [12] > 9.22 µM | Potency [13] | Potency [14]

CN(C)Cc1ccccc1-c1ccc2ncnc(N(C)C)c2c1
inactive: activity change, negative = inhibition [11] -2.16% | Potency [12] > 46 µM | Potency [13] | Potency [14]

O=c1cc(-c2ccc(O)c(O)c2)oc2cc(O[C@@H]3O[C@@H](CO)[C@@H](O)[C@@H](O)[C@H]3O)cc(O)c12
active: Potency [13] 7.94 µM | Potency [19] 28.2 µM | Potency [3] 3.98 µM | Potency [4] 3.55 µM
inactive: Potency [12] > 46 µM | outcome [18] | outcome [1] | outcome [15] | Potency [2] | outcome [5] | max response [6] 0.762% | outcome [7] | Potency [8] | outcome [9]

CN(C)C(=O)c1ccc(-c2ccc3ncnc(Nc4ccc(F)cc4)c3c2)cc1
inactive: activity change, negative = inhibition [11] 24.8% | Potency [12] > 46 µM | Potency [13] | Potency [14]

CC1=C2[C@H]([C@@H](C)CC[C@@H]2/C=C(\C)C(=O)O)[C@@H](O)C1
inactive: outcome [17] | outcome [18] | outcome [1] | outcome [15] | outcome [5] | max response [6] -1.15% | outcome [7] | outcome [9] | outcome [10]

CCCCC/C=C/C/C=C/CCCCCCCC(=O)O
inactive: outcome [1] | outcome [15] | outcome [5] | max response [6] 0.865% | outcome [7] | Potency [8] | outcome [9] | outcome [10]
active: Potency [3] 12.6 µM | Potency [4] 22.4 µM

CN(C)c1nc(-c2cccc(NS(C)(=O)=O)c2)nc2ccccc12
inactive: activity change, negative = inhibition [11] 10.8% | Potency [12] > 46 µM | Potency [13] | Potency [14]

CC(=O)O[C@@H]1CC[C@@]2(C)[C@@H](CC[C@]3(C)[C@@H]2C(=O)C=C2[C@@H]4[C@@H](C)[C@H](C)CC[C@]4(C)CC[C@]23C)[C@@]1(C)C(=O)O
inactive: outcome [18] | outcome [1] | outcome [15] | Potency [2] | max response [6] -0.124% | outcome [7] | Potency [8] | outcome [10]
active: Potency [3] 14.1 µM | Potency [4] 3.55 µM

C=C1CC[C@H]2C[C@@H]1C2(C)C
inactive: outcome [1] | outcome [15] | Potency [16] | Potency [2] | Potency [3] | Potency [4] | outcome [5] | max response [6] 0.51% | outcome [7] | Potency [8] | outcome [9] | outcome [10]

CNc1ncncc1-c1ccccc1CN(C)C
inactive: activity change, negative = inhibition [11] -28.4% | Potency [12] > 46 µM | Potency [13] | Potency [14]

Cc1ccc(O)c(O)c1
active: Potency [8] 50.1 µM
inactive: outcome [18] | outcome [1] | outcome [15] | Potency [2] | Potency [3] | Potency [4] | outcome [5] | Potency [20] | max response [6] -0.684% | outcome [7] | outcome [9]

CCCCCC/C=C/CCCCCCCCCC(=O)O
inactive: outcome [1] | outcome [15] | Potency [2] | outcome [5] | max response [6] 3.83% | outcome [7] | Potency [8] | outcome [9] | outcome [10]

C=CCc1ccc(OC)c(OC)c1
inactive: Potency [13] | outcome [1] | outcome [15] | Potency [2] | Potency [3] | Potency [4] | outcome [5] | max response [6] -1.2% | outcome [7] | Potency [8] | outcome [9] | outcome [10]

CN1CCN(c2nc(-c3ccoc3)nc3ccccc23)CC1
inactive: activity change, negative = inhibition [11] -2.81% | Potency [12] > 46 µM | Potency [13] | Potency [14]

CCCCCC(=O)O
inactive: outcome [1] | outcome [15] | Potency [16] | Potency [2] | Potency [3] | Potency [4] | outcome [5] | max response [6] -1.64% | outcome [7] | Potency [8] | outcome [9] | outcome [10]

Source: PubChem BioAssay (NCATS)
